The results in this text go back to PubChem BioAssay (NCATS).

Test [1] in a line: qHTS Assay for Identification of Small Molecule Agonists for Thrombopoietin (TPO) Signaling Pathway (AID 917). The method, boiled down: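 Activators of TPO signaling were sought in murine Ba/F3 cells transfected with the human receptor, using a luciferase gene driven by the Glycoprotein IIb promoter; 24-hr compound exposure at 37 C alongside 26 pM TPO, in IL-3-free medium.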
A general note: qHTS replaces the single test concentration by a dilution series.

Another test deals with 7G8. The test is described as follows: qHTS profiling for inhibitors of Plasmodium falciparum proliferation (AID 504749). Also: nearly all actives have a fitted effect of over 60% in size. Also: potency is read from the fitted curve at half-maximal effect. As to conditions: P. falciparum in erythrocytes, SYBR Green DNA, 72 h; series mostly up to 12.8 µM. The essentials: (§1)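 P. falciparum-infected erythrocytes (0.3% parasitemia, 2.5% hematocrit) incubated with compound 72 h at 37 C, 5% CO2. Parasite DNA detected by SYBR Green after lysis, overnight at room temperature; normalised to 0.29 uM artemisinin and DMSO.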

The test system of the next test is ATS95. The test is described as above. To be noted: P. falciparum in erythrocytes, SYBR Green DNA, 72 h; series mostly up to 12.8 µM. The essentials: as §1
A further test concerns C2A. The description is as above. As to conditions: P. falciparum in erythrocytes, SYBR Green DNA, 72 h; series mostly up to 12.8 µM. The method, boiled down: as §1
The subject of another test is CP217. The test is described as above. As to conditions: P. falciparum in erythrocytes, SYBR Green DNA, 72 h; series mostly up to 12.8 µM. The essentials:
as §1

A further test relates to CP237. The description is as above. As to conditions: P. falciparum in erythrocytes, SYBR Green DNA, 72 h; series mostly up to 12.8 µM. The method, boiled down: as §1
A further test has as its system CP252. The test is described as above. To be noted: P. falciparum in erythrocytes, SYBR Green DNA, 72 h; series mostly up to 12.8 µM. The method, boiled down:
as §1

The next test relates to CP268. Described as above. To be noted: P. falciparum in erythrocytes, SYBR Green DNA, 72 h; series mostly up to 12.8 µM. The essentials: as §1
The next test relates to CP269. The test is described as above. To be noted: P. falciparum in erythrocytes, SYBR Green DNA, 72 h; series mostly up to 12.8 µM. The method, boiled down:
as §1

Another test relates to CP286. Described as above. As to conditions: P. falciparum in erythrocytes, SYBR Green DNA, 72 h; series mostly up to 12.8 µM. The method, boiled down: as §1
For the next test, the system named is CP291. Described as above. As to conditions: P. falciparum in erythrocytes, SYBR Green DNA, 72 h; series mostly up to 12.8 µM. The essentials:
as §1

For the next test, the system named is CP305. The description is as above. As to conditions: P. falciparum in erythrocytes, SYBR Green DNA, 72 h; series mostly up to 12.8 µM. The essentials: as §1
A further test deals with CP335. The description is as above. To be noted: P. falciparum in erythrocytes, SYBR Green DNA, 72 h; series mostly up to 12.8 µM. The essentials:
as §1

A further test concerns DFO2036. The test is described as above. As to conditions: P. falciparum in erythrocytes, SYBR Green DNA, 72 h; series mostly up to 12.8 µM. The method, boiled down:
as §1

The subject of a further test is DIV30. The description is as above. To be noted: P. falciparum in erythrocytes, SYBR Green DNA, 72 h; series mostly up to 12.8 µM. The method, boiled down:
as §1

In a further test the test system is ECU. The test is described as above. To be noted: P. falciparum in erythrocytes, SYBR Green DNA, 72 h; series mostly up to 12.8 µM. The essentials:
as §1

The test system of the next test is HB3. The description is as above. As to conditions: P. falciparum in erythrocytes, SYBR Green DNA, 72 h; series mostly up to 12.8 µM. The essentials: as §1
The next test has as its system P94_40. The test is described as above. To be noted: P. falciparum in erythrocytes, SYBR Green DNA, 72 h; series mostly up to 12.8 µM. The method, boiled down:
as §1

For a further test, the system named is PC26. The test is described as above. To be noted: P. falciparum in erythrocytes, SYBR Green DNA, 72 h; series mostly up to 12.8 µM. The method, boiled down:
as §1

For a further test, the system named is TAB165. Described as above. To be noted: P. falciparum in erythrocytes, SYBR Green DNA, 72 h; series mostly up to 12.8 µM. The essentials:
as §1

Records with an inconclusive call do not appear. Active and inactive are the calls of the source. Calls follow the shape of the dose curve; as a rule, active = well fitted curve in the direction sought with a large enough effect; inconclusive = small, poorly fitted or top-dose-only effect, or another doubt; inactive = no such curve, though single readings can be large; an effect the other way counts as inactive or inconclusive.

With `CC(=O)OCC1=C(C(=O)O)N2C(=O)[C@@H](NC(=O)Cc3cccs3)[C@@H]2SC1`, in test [1], the call was inactive.

For `N[C@H](C(=O)N[C@@H]1C(=O)N2C(C(=O)O)=C(Cl)CS[C@@H]12)c1ccccc1`, the result in test [1] was inactive.

For the compound `c1ccc([C@@H]2CN3CCSC3=N2)cc1`, the compound was classed as inactive in test [1].

For the compound `CN1Cc2c(N)cccc2[C@H](c2ccccc2)C1`, the compound was called inactive in test [1].

For the compound `CC(C)(Oc1ccc([C@@H]2CC2(Cl)Cl)cc1)C(=O)O`, in test [1], the outcome was inactive.

Turning to `C=CCc1ccccc1OC[C@H](O)CNC(C)C`, the result in test [1] was inactive.

Take `CC(=O)OCC1=C(C(=O)O)N2C(=O)[C@@H](NC(=O)CSc3ccncc3)[C@@H]2SC1`: the compound was classed as inactive in test [1]. Besides, the Potency entry with 7G8, with ATS95, with C2A, in the test with CP217, in the test on CP237 and in the test on CP252 was “inactive” in each case. The Potency entry with CP268, in the test with CP269, in the test on CP286, with CP291, in the test on CP305 and with CP335 was “inactive” each time. Besides, the Potency entry in the test on DFO2036, in the test with DIV30, in the test on ECU, in the test with HB3, in the test on P94_40 and in the test with PC26 was “inactive” throughout. Also, in the test with TAB165, the Potency result was “inactive”.

Turning to `COc1cc(=O)n(C)c2c(OC[C@@H](O)C(C)(C)O)cccc12`, the result in test [1] was inactive.

For the compound `CC(C)NC[C@H](O)c1cc(O)cc(O)c1`, the outcome in test [1] was inactive. For the same compound, the Potency result in the test on 7G8, in the test with ATS95, in the test with C2A, in the test on CP217, with CP237 and in the test with CP252 was “inactive” each time. In addition, the Potency entry in the test on CP268, in the test with CP269, in the test with CP286, in the test with CP291, in the test with CP305 and in the test on CP335 was “inactive” in each case. In addition, the Potency result with DFO2036, in the test with DIV30, in the test on ECU, with HB3, with P94_40 and in the test with PC26 was “inactive” each time. The Potency result in the test with TAB165 is “inactive”.

With `C[C@@](N)(Cc1ccc(O)c(O)c1)C(=O)O`, the compound was called inactive in test [1].

`C[C@@H](CCc1ccccc1)NC[C@H](O)c1ccc(O)c(C(N)=O)c1`: the Potency with 7G8 is 11.2 µM (active). In addition, the Potency result with ATS95, with C2A, with CP217, in the test on CP237, in the test with CP252 and with CP268 was “inactive” throughout. The Potency result in the test with CP269, with CP286, in the test on CP291, with CP305, with CP335 and in the test with P94_40 was “inactive” throughout. Also, the Potency entry in the test on PC26 and in the test with TAB165 was “inactive” each time.

In the case of `CN(C)[C@@H]1C(=O)C(C(N)=O)=C(O)[C@]2(O)C(=O)C3=C(O)c4c(O)ccc(Cl)c4[C@H](O)[C@H]3C[C@@H]12`, the result in test [1] was inactive. In addition, the Potency result with C2A, in the test with CP217, with CP252, in the test with CP268, in the test with CP269 and in the test with CP291 was “inactive” in each case. The Potency entry with CP305, in the test on DIV30, in the test with P94_40 and in the test with PC26 was “inactive” each time.

As to `CCCN[C@@H](C)C(=O)Nc1ccccc1C`, the compound was classed as inactive in test [1]. For the same compound, the Potency result in the test on 7G8, with ATS95, with C2A, in the test with CP217, in the test with CP237 and with CP252 was “inactive” each time. The Potency entry in the test with CP268, in the test with CP269, in the test with CP286, in the test with CP291, in the test on CP305 and in the test with CP335 was “inactive” throughout. Besides, the Potency result with DFO2036, in the test with DIV30, in the test with ECU, with HB3, in the test with P94_40 and with PC26 was “inactive” each time. The Potency result in the test with TAB165 is “inactive”.

Regarding `O=C(O)CNC(=O)[C@@H](CS)Cc1ccccc1`, in [1], the compound was classed as inactive.

For `O=C(c1ccccc1)c1ccc2n1CC[C@H]2C(=O)O`, the result in test [1] was inactive. For the same compound, the Potency result in the test with 7G8, with ATS95, in the test on C2A, in the test on CP217, with CP237 and with CP252 was “inactive” in each case. Further, the Potency entry in the test on CP268, with CP269, with CP286, with CP291, in the test on CP305 and with CP335 was “inactive” throughout. Further, the Potency entry in the test with DFO2036, with DIV30, in the test on ECU, in the test with HB3, in the test with P94_40 and with PC26 was “inactive” each time. In addition, the Potency result with TAB165 was “inactive”.

Take `CC[C@]1(C)CC(=O)NC1=O`: in test [1], the compound was called inactive. Also, the Potency entry in the test with 7G8, in the test with ATS95, with C2A, in the test on CP217, in the test on CP237 and with CP252 was “inactive” each time. Besides, the Potency result with CP268, with CP269, in the test with CP286, in the test with CP291, in the test on CP305 and with CP335 was “inactive” each time. Further, the Potency entry in the test on DFO2036, in the test on DIV30, in the test with ECU, with HB3, with P94_40 and with PC26 was “inactive” each time. Also, the Potency entry in the test on TAB165 is “inactive”.

With `CC(=O)O[C@]1(C(C)=O)CC[C@@H]2[C@@H]3C=C(Cl)C4=CC(=O)[C@H]5C[C@@H]5[C@]4(C)[C@H]3CC[C@]21C`, the compound was classed as inactive in [1].

`C[C@@H](C[N+](C)(C)C)OC(N)=O`: the compound was called inactive in test [1].

`Cc1cccc(C)c1OC[C@H](C)N`: the compound was called inactive in [1].

Turning to `O[C@@](CCN1CCCCC1)(c1ccccc1)C1CCCCC1`, the compound was called inactive in test [1].

Take `N[C@@H](CO)C(=O)NNCc1ccc(O)c(O)c1O`: the Potency result with 7G8, with ATS95, in the test on C2A, in the test with CP217, with CP237 and in the test on CP252 was “inactive” in each case. The Potency result with CP268, in the test with CP269, in the test with CP286, with CP291, in the test on CP305 and in the test on CP335 was “inactive” throughout. Also, the Potency result with DFO2036, in the test with DIV30, with ECU, in the test on HB3, in the test on P94_40 and in the test on PC26 was “inactive” throughout. In the test on TAB165, the Potency result was “inactive”.

For the compound `CO[C@]1(NC(=O)CSCC#N)C(=O)N2C(C(=O)O)=C(CSc3nnnn3C)CS[C@H]21`, the compound was classed as inactive in [1]. Besides, the Potency result in the test on 7G8, in the test with ATS95, with C2A, in the test with CP217, in the test with CP237 and with CP252 was “inactive” in each case. The Potency entry in the test with CP268, in the test with CP269, with CP286, in the test on CP291, in the test on CP305 and with CP335 was “inactive” in each case. Further, the Potency result in the test with DFO2036, with DIV30, in the test with ECU, with HB3, with P94_40 and with PC26 was “inactive” in each case. Besides, the Potency result with TAB165 was “inactive”.

`C[C@@H]1c2cccc(O)c2C(O)=C2C(=O)[C@@]3(O)C(O)=C(C(N)=O)C(=O)[C@@H](N(C)C)[C@@H]3[C@@H](O)[C@@H]21`: the outcome in test [1] was inactive. The Potency was 3.98 µM (active) with 7G8 and 4.26 µM (active) in the test on CP335. Further, the Potency entry with CP217 is “inactive”.

On to `CC(C)(C)NC[C@H](O)c1cc(O)cc(O)c1`, for which the call in [1] was inactive. For the same compound, the Potency entry with 7G8, in the test on ATS95, with C2A, in the test with CP217, in the test on CP237 and with CP252 was “inactive” each time. The Potency result with CP268, in the test on CP269, in the test on CP286, in the test on CP291, in the test on CP305 and with CP335 was “inactive” in each case. Further, the Potency entry in the test with DFO2036, with DIV30, with ECU, with HB3, in the test on P94_40 and with PC26 was “inactive” throughout. Also, in the test on TAB165, the Potency entry was “inactive”.
